Here are results for 70 compounds from PubChem BioAssay AID1851 (National Center for Advancing Translational Sciences (NCATS), 2009).

What is called AC50 is the concentration giving half of the maximal activity seen.

In all, about 16,000 compounds went through this assay and about 5,800 (36%) were called active. Inconclusive results (about 23%) are left out. This is one part of the list. Unmarked numbers belong to inactive results. Calls come from the whole dose curve; as a rule, active = well fitted curve in the direction sought with a large enough effect; inconclusive = small, poorly fitted or top-dose-only effect, or effect the other way; inactive = no such curve, though single readings can be large or run the other way.
% is set by controls: 0 for no effect and ±100 for the full control effect.

Cytochrome P450 2C19 (Homo sapiens), sequence (P33261 whole entry, looked up): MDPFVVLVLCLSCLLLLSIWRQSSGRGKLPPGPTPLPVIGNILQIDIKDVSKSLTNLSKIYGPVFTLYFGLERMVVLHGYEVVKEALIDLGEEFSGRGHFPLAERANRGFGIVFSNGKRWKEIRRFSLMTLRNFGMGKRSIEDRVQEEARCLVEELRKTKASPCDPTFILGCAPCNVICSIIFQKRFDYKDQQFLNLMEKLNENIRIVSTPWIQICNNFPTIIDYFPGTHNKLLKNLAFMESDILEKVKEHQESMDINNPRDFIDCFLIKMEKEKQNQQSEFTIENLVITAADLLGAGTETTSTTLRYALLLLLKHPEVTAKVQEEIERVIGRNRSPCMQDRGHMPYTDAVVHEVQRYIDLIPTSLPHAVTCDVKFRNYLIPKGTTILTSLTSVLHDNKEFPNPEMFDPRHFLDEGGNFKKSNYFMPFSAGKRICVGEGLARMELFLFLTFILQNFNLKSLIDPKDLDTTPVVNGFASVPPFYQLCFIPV

The assay addresses Cytochrome P450 2C19 (Homo sapiens) (UniProt P33261). Nature of the assay: Cytochrome panel assay with activity outcomes. Conditions: recombinant CYP, pro-luciferin dealkylation, luminescence, p450-cyp2c19; series mostly up to 57.1 µM; activity, negative = inhibition: at the top concentration.
Turning to `Cn1c(-c2ccc(F)cc2)cnc1NCc1cccc(F)c1`, the concentration at half-maximal activity (AC50) was 6.31 µM (active).

For `CC(=O)c1cccc(NC(=O)CCC2CCCC2)c1`, the AC50 is 3.55 µM (active).

Turning to `CCNC(=O)COC(=O)c1cc(=O)[nH]c2ccccc12`, the “activity, negative = inhibition” value was -10.7%.

With `COc1ccc(/C=C(/C(=O)Nc2ccccc2C(=O)NC(C)C)c2ccccc2)cc1`, the AC50 is 15.8 µM (active).

For `O=C(NCc1ccc2c(c1)OCO2)C1CC(c2cccc(Br)c2)=NO1` (stereo not given), the concentration at half-maximal activity (AC50) was 11.2 µM (active).

For the compound `Cc1cccc(C(=O)c2ccccc2C(=O)O)c1O`, the “activity, negative = inhibition” value was 6.75%.

On to `O=C(Oc1ccccc1)N1CCC2(CC1)CN(c1ccccn1)C2`, for which the “activity, negative = inhibition” value is -4.95%.

As for `Cn1c(=O)n(C)c2cc(S(=O)(=O)O)ccc21`, the “activity, negative = inhibition” value is -14.7%.

Regarding `COCCn1c(=O)c(-c2cccs2)nc2cnc(N3CCN(C)CC3)nc21`, the “activity, negative = inhibition” value was 3.09%.

Consider `C=CCOC(=O)/C(=C\c1cccc2ccccc12)NC(=O)c1ccccc1`, for which the AC50 is 0.398 µM (active).

Consider `Cc1ccc(S(=O)(=O)N[C@@H](CCc2ccccc2)CC(=O)C(C)(C)C)cc1`, for which the AC50 was 1.58 µM (active).

Turning to `Cc1ccc(OCCOCCn2ccnc2)c(Br)c1`, the concentration at half-maximal activity (AC50) was 0.0158 µM (active).

On to `Cn1c(=O)cc(SCC(=O)NCCN2CCN(c3ccccc3F)CC2)c2cc(Cl)ccc21`, for which the concentration at half-maximal activity (AC50) was 11.2 µM (active).

Take `COCCn1c(=S)[nH]c2cc(C(=O)NC(C)C)ccc2c1=O`: the AC50 was 15.8 µM (active).

In the case of `COC(=O)C1C(=O)C2=C(CC1C)NC(=O)CC2c1cccc(C)c1` (stereo not given), the AC50 is 11.2 µM (active).

As to `O=c1onc2cnc3ccccc3n12`, the “activity, negative = inhibition” value is -36.2%.

In the case of `Cc1nnc(C)n1/N=C/c1ccc(-c2ccccc2)cc1`, the “activity, negative = inhibition” value is -11.6%.

Take `C[C@@]1(C(=O)O)CCC[C@@H]1C(=O)O`: the activity, negative = inhibition was 40% [at 11.4 µM].

As for `O=C(Cn1ccc(=O)[nH]c1=O)Nc1ccc(C(=O)O)c(O)c1`, the activity, negative = inhibition is 40.8% [at 11.4 µM].

For `N#CCCn1c(=O)c(-c2ccc(Cl)cc2)nc2cnc(Oc3cccc(Cl)c3)nc21`, the “activity, negative = inhibition” value was -6.9%.

As to `COC(=O)c1cc(C#N)c(Oc2ccc(OC)cc2)nc1C`, the AC50 is 17.8 µM (active).

For the compound `CN1CCN(c2ncc3ncc(=O)n(C[C@H]4CCCO4)c3n2)CC1`, the “activity, negative = inhibition” value is -0.787%.

With `O=C(c1cnccn1)N1CCC2(CC1)CN(C(c1ccccc1)c1ccccc1)C2`, the “activity, negative = inhibition” value was -22.3%.

Regarding `CO[C@@H]1COC(=O)[C@H](COCc2ccccc2)NC(=O)C/C=C\[C@@H](C)[C@H](OC)COC(=O)[C@@H](C)NC(=O)C/C=C\[C@H]1C`, the activity, negative = inhibition is 5.67% [at 11.4 µM].

Regarding `COc1ccc(-n2c(-c3ccccc3)nc(=S)c3c2CCCC3)cc1`, the “activity, negative = inhibition” value is -14.5%.

Turning to `Cc1noc(N)c1C(=O)Nc1ccc(F)cc1`, the “activity, negative = inhibition” value is -25.6%.

For the compound `Cn1cccc1C(=O)N1CCC2(CCCN(c3cccc(-c4ccccc4)c3)C2)CC1`, the AC50 is 10 µM (active).

On to `O=C(O)/C(=C\c1ccccc1)Cc1ccccc1`, for which the activity, negative = inhibition is -14.2% [at 11.4 µM].

As to `Cc1cc(NC(=O)c2c(F)cccc2F)n(-c2nc3ccccc3[nH]2)n1`, the AC50 is 11.2 µM (active).

Take `O=C(c1cnccn1)N1CCC2(CC1)CN(c1ccncc1)C2`: the “activity, negative = inhibition” value is -38%.

For the compound `COc1ccc(OC)c(NC(=O)CC(Cc2ccccc2OC)C(=O)O)c1` (stereo not given), the “activity, negative = inhibition” value is -24.6%.

Take `c1ccc2cc(NCNc3ccc4ccccc4c3)ccc2c1`: the AC50 is 2.51 µM (active).

`COC(=O)c1cc(OC)c(OC)cc1NC(=O)CSc1ccccc1`: the AC50 is 3.16 µM (active).

With `Cn1nc(-c2ccc(N3CCOCC3)c(NS(=O)(=O)c3ccc(Cl)cc3)c2)c2ccccc2c1=O`, the AC50 was 0.708 µM (active).

For `CC(C)CN1CCC2(CC1)CCN(C(=O)c1cccc(F)c1)CC2`, the “activity, negative = inhibition” value was -11.2%.

In the case of `COc1ccccc1CCn1c(=O)c(-c2cccc(F)c2)nc2cncnc21`, the AC50 is 1 µM (active).

For `Cc1ccc(C(=O)c2ccc(CC(=O)O)n2C)cc1`, the activity, negative = inhibition is -10.5% [at 25.6 µM].

For the compound `Cc1cc(=O)oc(C)c1C(=O)NCCCN1CCN(c2ccc(F)cc2)CC1`, the “activity, negative = inhibition” value is -1.77%.

Turning to `Cc1cc(N)c2cc(NC(=O)Nc3ccc4nc(C)cc(N)c4c3)ccc2n1`, the activity, negative = inhibition is -6.46% [at 11.4 µM].

In the case of `O=C(NCc1ccco1)C(c1ccccc1)N(C(=O)Cc1cccs1)c1ccccc1F` (stereo not given), the AC50 was 3.16 µM (active).

On to `Cc1c(NC(=O)/C=C/c2cn(-c3ccccc3)nc2-c2ccc(F)cc2)c(=O)n(-c2ccccc2)n1C`, for which the “activity, negative = inhibition” value was -63.8%.

For the compound `COc1ccc(NC(=O)N2CC[C@@]3(CCCN(C(C)=O)C3)C2)cc1`, the “activity, negative = inhibition” value is -14.5%.

For `COc1ccc(-n2c(=O)c(-c3cccc(C#N)c3)nc3cnc(N4CCNCC4)nc32)cc1`, the “activity, negative = inhibition” value is -21.4%.

In the case of `O=S(=O)(O)c1ccc2cc(N=Nc3cc(S(=O)(=O)O)c4cccnc4c3O)ccc2c1`, the activity, negative = inhibition is -22.6% [at 11.4 µM].

As for `COC(=O)c1cccc(NC(=O)CCCOc2ccccc2)c1`, the concentration at half-maximal activity (AC50) is 2.24 µM (active).

Regarding `COc1ccc(C(=O)N2CCC3(CC2)CN(C(=O)NC(C)C)C3)cc1`, the “activity, negative = inhibition” value is 9.55%.

As for `C=CCn1c(SC(C)C(=O)NCc2ccc3c(c2)OCO3)nc2scc(-c3ccccc3)c2c1=O` (stereo not given), the half-maximal activity concentration (AC50) is 2 µM (active).

Turning to `Cc1ccc(S(=O)(=O)N2CCN(S(C)(=O)=O)C2)cc1`, the AC50 is 11.2 µM (active).

With `OC(Cc1nc2ccccc2[nH]1)c1ccccc1Cl` (stereo not given), the concentration at half-maximal activity (AC50) was 8.91 µM (active).

For the compound `FC(F)(F)c1cnc(/C=C/Nc2ccccc2Cl)c(Cl)c1`, the “activity, negative = inhibition” value is -25.2%.

`Cn1c(N)nc2c(nc(OCc3ccccc3)n2[C@@H]2O[C@H](CO)[C@@H](O)[C@@H]2O)c1=O`: the activity, negative = inhibition was -3.29% [at 11.4 µM].

`Fc1ccc(C(OCCCc2cnc[nH]2)c2ccc(F)cc2)cc1`: the AC50 was 0.00398 µM (active).

Take `O=C(Nc1cc(C(F)(F)F)ccc1N1CCCCC1)c1ccc(Br)o1`: the AC50 is 11.2 µM (active).

Turning to `O=C(NCCN1CCOCC1)c1csc2c1CCCCC2`, the AC50 is 28.2 µM (active).

`COC(=O)Cn1c(=N)n(CCN2CCCCC2)c2ccccc21`: the “activity, negative = inhibition” value was 40.1%.

Take `Cc1c(C(=O)NCCC2=CCCCC2)cccc1[N+](=O)[O-]`: the AC50 was 10 µM (active).

For the compound `O=C(NC(=S)Nc1nc(-c2ccc(Br)cc2)cs1)c1cccnc1`, the AC50 was 10 µM (active).

For the compound `Cc1cc([C@](C)(N)C(=O)O)ccc1P(=O)(O)O`, the “activity, negative = inhibition” value is 0.228%.

In the case of `CCn1c(SCC(=O)c2ccc(OC)cc2)nnc1C1CC1`, the AC50 is 11.2 µM (active).

For `Cc1nc2nc(SCC(=O)NCc3ccco3)nn2c(C)c1Cc1c(F)cccc1Cl`, the AC50 was 15.8 µM (active).

Take `CNC(C)c1cc(OC)ccc1OC` (stereo not given): the “activity, negative = inhibition” value is -11.9%.

On to `Nc1ccc(O)c(C(=O)O)c1`, for which the AC50 was 5.01 µM (active).

For `Cc1nc2cnc(N3CCN(C)CC3)nc2n(Cc2ccc(F)cc2)c1=O`, the “activity, negative = inhibition” value is -36%.

As for `C[C@@H](C(=O)NCc1ccccn1)[C@H]1C[C@]1(C)[C@H](NC(=O)OCc1ccccc1)c1ccccc1`, the concentration at half-maximal activity (AC50) was 2 µM (active).

Consider `O=C(CN(Cc1ccco1)C(=O)c1ccccc1)Nc1ccc(Cl)c(Cl)c1`, for which the half-maximal activity concentration (AC50) was 3.16 µM (active).

Consider `CCOc1nc(NCCN2CCOCC2)nc(Nc2ccc(C)cc2)n1`, for which the “activity, negative = inhibition” value was -18.9%.

Take `COc1ccc(-n2c(=O)c(-c3cn(C)c4ccccc34)nc3cnc(OC)nc32)cc1`: the “activity, negative = inhibition” value is -5%.

With `COCCn1c(=O)c(-c2cc(F)cc(F)c2)nc2cnc(N3CCN(C)CC3)nc21`, the “activity, negative = inhibition” value was -24.9%.

As to `CNC(=O)/C=C1\NC(C)(C)Cc2c1ccc1ccccc21`, the AC50 is 2.51 µM (active).

For the compound `O=C(NC(=S)NNC(=O)c1cccs1)c1ccco1`, the “activity, negative = inhibition” value is -21.9%.
